According to publication PMC7862700, “An all-to-all approach to the identification of sequence-specific readers for epigenetic DNA modifications on cytosine”:

Assays:
Experiment in all cases: DAPPL (digital affinity profiling via proximity ligation, sequencing); 10 mM Tris-HCl pH 7.5, 50 mM NaCl, 1 mM DTT, 4% glycerol, room temperature, 30 min; GST-TFs on glutathione beads, 16-mer random dsDNA library, 0.1% formaldehyde crosslink after washing; high values mean tight binding
Settings in all cases: protein: recombinant; tags: N-terminal GST; dsDNA, one strand shown
FLI1 = biological target: T1, FLI1 (Homo sapiens, UniProt Q01543 1-452)
T1 sequence: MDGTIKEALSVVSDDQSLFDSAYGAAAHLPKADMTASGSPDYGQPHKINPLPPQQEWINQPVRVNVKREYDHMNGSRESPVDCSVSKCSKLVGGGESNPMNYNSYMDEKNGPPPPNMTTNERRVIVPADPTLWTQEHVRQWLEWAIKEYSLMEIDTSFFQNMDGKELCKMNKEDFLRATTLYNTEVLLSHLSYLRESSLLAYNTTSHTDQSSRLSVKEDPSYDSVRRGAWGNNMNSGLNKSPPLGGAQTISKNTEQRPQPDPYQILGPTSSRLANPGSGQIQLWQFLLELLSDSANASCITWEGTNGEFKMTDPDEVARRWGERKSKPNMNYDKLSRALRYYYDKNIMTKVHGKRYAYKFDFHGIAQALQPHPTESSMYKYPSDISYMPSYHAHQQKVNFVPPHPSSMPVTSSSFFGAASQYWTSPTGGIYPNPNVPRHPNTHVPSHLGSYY
In short: (§1)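 Human transcription factors were made in yeast as GST fusions, captured on glutathione beads and barcoded with DNA. With a tag-only sample included, the pool was incubated with 200 nmole of a random double-stranded 16-mer DNA library in Tris/NaCl/DTT/glycerol buffer at room temperature for 30 min, then crosslinked with 0.1% formaldehyde after washing, ligated by proximity, amplified and sequenced. For binding signal, each hexamer's read frequency for a factor is divided by its frequency for the tag-only sample.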

ELK1 = biological target: T2, ELK1 (Homo sapiens, UniProt P19419 1-428)
T2 sequence: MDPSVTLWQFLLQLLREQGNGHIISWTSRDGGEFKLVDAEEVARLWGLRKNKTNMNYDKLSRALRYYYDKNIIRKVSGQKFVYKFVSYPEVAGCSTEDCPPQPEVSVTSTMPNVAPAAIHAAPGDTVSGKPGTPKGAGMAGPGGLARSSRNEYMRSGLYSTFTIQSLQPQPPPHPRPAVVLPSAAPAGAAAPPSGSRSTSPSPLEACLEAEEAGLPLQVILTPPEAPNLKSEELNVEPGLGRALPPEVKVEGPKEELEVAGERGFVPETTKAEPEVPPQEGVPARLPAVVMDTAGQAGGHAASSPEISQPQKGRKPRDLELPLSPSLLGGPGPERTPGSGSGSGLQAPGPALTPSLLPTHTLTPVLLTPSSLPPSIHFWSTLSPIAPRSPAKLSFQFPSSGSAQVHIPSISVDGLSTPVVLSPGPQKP
In short: as §1

GABPA = biological target: T3, GABPA (Homo sapiens, UniProt Q06546 1-454)
T3 sequence: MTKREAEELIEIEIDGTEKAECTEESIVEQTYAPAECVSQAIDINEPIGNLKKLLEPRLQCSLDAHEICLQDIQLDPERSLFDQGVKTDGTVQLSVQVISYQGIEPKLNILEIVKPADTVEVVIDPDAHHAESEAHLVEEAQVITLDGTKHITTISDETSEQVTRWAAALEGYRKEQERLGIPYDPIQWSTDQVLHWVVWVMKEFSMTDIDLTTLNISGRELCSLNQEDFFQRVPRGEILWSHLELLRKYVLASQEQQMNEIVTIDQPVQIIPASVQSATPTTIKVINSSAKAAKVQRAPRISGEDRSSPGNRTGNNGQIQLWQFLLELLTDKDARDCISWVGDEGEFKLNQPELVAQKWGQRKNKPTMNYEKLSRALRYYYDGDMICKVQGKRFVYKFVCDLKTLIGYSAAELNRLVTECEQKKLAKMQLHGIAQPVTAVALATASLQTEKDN
In short: as §1

ERG = biological target: T4, ERG (Homo sapiens, UniProt P11308 1-479)
T4 sequence: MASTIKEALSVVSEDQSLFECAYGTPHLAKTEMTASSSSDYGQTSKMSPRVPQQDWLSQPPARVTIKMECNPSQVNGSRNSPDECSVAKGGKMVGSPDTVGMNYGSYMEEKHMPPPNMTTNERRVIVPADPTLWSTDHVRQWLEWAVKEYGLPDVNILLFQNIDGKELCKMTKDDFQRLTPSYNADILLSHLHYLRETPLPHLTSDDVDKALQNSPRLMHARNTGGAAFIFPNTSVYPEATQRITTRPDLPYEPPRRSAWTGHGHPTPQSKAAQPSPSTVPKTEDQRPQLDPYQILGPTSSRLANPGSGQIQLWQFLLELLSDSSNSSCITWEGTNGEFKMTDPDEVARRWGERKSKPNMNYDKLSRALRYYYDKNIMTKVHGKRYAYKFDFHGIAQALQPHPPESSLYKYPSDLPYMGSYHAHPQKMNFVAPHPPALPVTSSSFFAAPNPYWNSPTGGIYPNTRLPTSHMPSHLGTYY
In short: as §1

ELF1 = ELF1 (Homo sapiens, UniProt P32519 1-619)
In short: as §1

EHF = biological target: T5, EHF (Homo sapiens, UniProt Q9NZC4 1-300)
T5 sequence: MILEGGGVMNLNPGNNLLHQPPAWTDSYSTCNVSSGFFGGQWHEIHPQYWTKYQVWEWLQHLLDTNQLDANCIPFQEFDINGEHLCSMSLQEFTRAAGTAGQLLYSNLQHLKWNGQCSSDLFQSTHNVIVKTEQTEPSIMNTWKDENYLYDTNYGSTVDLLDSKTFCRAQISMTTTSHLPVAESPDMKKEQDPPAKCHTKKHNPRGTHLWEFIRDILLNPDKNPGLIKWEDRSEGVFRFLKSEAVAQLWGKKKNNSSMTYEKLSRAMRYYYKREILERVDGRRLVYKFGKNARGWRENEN
In short: as §1

SPI1 [1] = biological target: SPI1 (Homo sapiens, UniProt P17947 1-270)
In short: as §1

SPIB = SPIB (Homo sapiens, UniProt Q01892 1-262)
In short: as §1

ELK3 = biological target: T6, ELK3 (Homo sapiens, UniProt P41970 1-407)
T6 sequence: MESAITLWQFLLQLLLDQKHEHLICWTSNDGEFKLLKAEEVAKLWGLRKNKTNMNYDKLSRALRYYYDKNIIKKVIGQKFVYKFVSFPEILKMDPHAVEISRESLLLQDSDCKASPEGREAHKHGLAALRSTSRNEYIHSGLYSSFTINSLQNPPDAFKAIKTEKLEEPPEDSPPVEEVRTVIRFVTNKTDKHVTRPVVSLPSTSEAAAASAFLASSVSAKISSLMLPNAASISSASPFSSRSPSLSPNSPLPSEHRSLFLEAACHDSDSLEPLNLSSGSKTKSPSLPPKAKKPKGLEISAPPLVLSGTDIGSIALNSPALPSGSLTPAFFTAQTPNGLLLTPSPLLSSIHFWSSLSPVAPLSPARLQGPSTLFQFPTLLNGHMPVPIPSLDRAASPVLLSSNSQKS
In short: as §1

SPI1 [2] = biological target: SPI1 (Homo sapiens, UniProt P17947 1-270); remark: listed apart in the source
In short: as §1

Chain of SPIB (Q01892 whole entry): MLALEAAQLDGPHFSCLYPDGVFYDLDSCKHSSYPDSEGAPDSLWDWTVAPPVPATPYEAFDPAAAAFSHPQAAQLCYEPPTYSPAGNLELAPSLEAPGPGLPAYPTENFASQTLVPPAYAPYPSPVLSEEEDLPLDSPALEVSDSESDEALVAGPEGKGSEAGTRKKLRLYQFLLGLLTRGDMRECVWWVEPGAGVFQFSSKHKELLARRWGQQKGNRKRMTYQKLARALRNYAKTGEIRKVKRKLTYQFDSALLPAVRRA
Chain of ELF1 (P32519 whole entry): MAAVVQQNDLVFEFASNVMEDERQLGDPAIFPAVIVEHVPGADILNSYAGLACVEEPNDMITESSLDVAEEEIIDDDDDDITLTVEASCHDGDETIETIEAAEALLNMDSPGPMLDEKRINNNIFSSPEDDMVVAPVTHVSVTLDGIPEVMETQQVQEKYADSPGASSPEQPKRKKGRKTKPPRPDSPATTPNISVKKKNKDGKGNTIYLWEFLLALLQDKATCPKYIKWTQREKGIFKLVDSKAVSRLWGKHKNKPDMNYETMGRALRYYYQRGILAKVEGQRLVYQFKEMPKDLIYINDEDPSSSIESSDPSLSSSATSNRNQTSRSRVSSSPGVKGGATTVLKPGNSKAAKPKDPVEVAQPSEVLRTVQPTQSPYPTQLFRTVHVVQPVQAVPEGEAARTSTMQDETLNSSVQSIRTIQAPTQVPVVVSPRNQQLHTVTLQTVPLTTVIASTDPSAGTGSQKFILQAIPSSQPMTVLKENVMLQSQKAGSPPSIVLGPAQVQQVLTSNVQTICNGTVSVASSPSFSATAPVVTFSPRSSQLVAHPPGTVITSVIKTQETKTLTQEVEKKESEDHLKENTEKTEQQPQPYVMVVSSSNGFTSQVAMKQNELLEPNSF

Row | Sequence | binding signal (FLI1) | binding signal (ELK1) | binding signal (GABPA) | binding signal (ERG) | binding signal (ELF1) | binding signal (EHF) | binding signal (SPI1 [1]) | binding signal (SPIB) | binding signal (ELK3) | binding signal (SPI1 [2])
1 | TCTTCT | 1.3 fold enrichment (6-mer frequency, TF over GST control) | 1.29 fold enrichment (6-mer frequency, TF over GST control) | 1.21 fold enrichment (6-mer frequency, TF over GST control) | 1.23 fold enrichment (6-mer frequency, TF over GST control) | 1.25 fold enrichment (6-mer frequency, TF over GST control) | 1.14 fold enrichment (6-mer frequency, TF over GST control) | 1.22 fold enrichment (6-mer frequency, TF over GST control) | 1.19 fold enrichment (6-mer frequency, TF over GST control) | 1.25 fold enrichment (6-mer frequency, TF over GST control) | 
2 | CTTCCG | 7.32 fold enrichment (6-mer frequency, TF over GST control) | 8.14 fold enrichment (6-mer frequency, TF over GST control) | 6.76 fold enrichment (6-mer frequency, TF over GST control) | 8.96 fold enrichment (6-mer frequency, TF over GST control) | 7.37 fold enrichment (6-mer frequency, TF over GST control) | 7.93 fold enrichment (6-mer frequency, TF over GST control) |  | 7.71 fold enrichment (6-mer frequency, TF over GST control) | 9.13 fold enrichment (6-mer frequency, TF over GST control) | 9.8 fold enrichment (6-mer frequency, TF over GST control)
3 | TTGTTA | 1.32 fold enrichment (6-mer frequency, TF over GST control) | 1.34 fold enrichment (6-mer frequency, TF over GST control) | 1.32 fold enrichment (6-mer frequency, TF over GST control) | 1.33 fold enrichment (6-mer frequency, TF over GST control) | 1.29 fold enrichment (6-mer frequency, TF over GST control) | 1.36 fold enrichment (6-mer frequency, TF over GST control) | 1.26 fold enrichment (6-mer frequency, TF over GST control) | 1.33 fold enrichment (6-mer frequency, TF over GST control) | 1.47 fold enrichment (6-mer frequency, TF over GST control) | 
4 | ATCTTG | 1.35 fold enrichment (6-mer frequency, TF over GST control) | 1.38 fold enrichment (6-mer frequency, TF over GST control) | 1.27 fold enrichment (6-mer frequency, TF over GST control) | 1.39 fold enrichment (6-mer frequency, TF over GST control) | 1.33 fold enrichment (6-mer frequency, TF over GST control) | 1.35 fold enrichment (6-mer frequency, TF over GST control) | 1.3 fold enrichment (6-mer frequency, TF over GST control) | 1.31 fold enrichment (6-mer frequency, TF over GST control) | 1.41 fold enrichment (6-mer frequency, TF over GST control) | 
5 | ACTTCC | 7.89 fold enrichment (6-mer frequency, TF over GST control) | 8.92 fold enrichment (6-mer frequency, TF over GST control) | 7.33 fold enrichment (6-mer frequency, TF over GST control) | 10 fold enrichment (6-mer frequency, TF over GST control) | 7.99 fold enrichment (6-mer frequency, TF over GST control) | 8.81 fold enrichment (6-mer frequency, TF over GST control) |  | 8.52 fold enrichment (6-mer frequency, TF over GST control) | 9.72 fold enrichment (6-mer frequency, TF over GST control) | 12.7 fold enrichment (6-mer frequency, TF over GST control)
6 | ATCTAG | 1.12 fold enrichment (6-mer frequency, TF over GST control) | 1.16 fold enrichment (6-mer frequency, TF over GST control) | 1.12 fold enrichment (6-mer frequency, TF over GST control) | 1.1 fold enrichment (6-mer frequency, TF over GST control) | 1.1 fold enrichment (6-mer frequency, TF over GST control) | 1.14 fold enrichment (6-mer frequency, TF over GST control) | 1.14 fold enrichment (6-mer frequency, TF over GST control) | 1.2 fold enrichment (6-mer frequency, TF over GST control) | 1.23 fold enrichment (6-mer frequency, TF over GST control) | 
7 | ATTACA | 1.14 fold enrichment (6-mer frequency, TF over GST control) | 1.13 fold enrichment (6-mer frequency, TF over GST control) | 1.06 fold enrichment (6-mer frequency, TF over GST control) | 1.12 fold enrichment (6-mer frequency, TF over GST control) | 1.1 fold enrichment (6-mer frequency, TF over GST control) | 1.12 fold enrichment (6-mer frequency, TF over GST control) | 1.08 fold enrichment (6-mer frequency, TF over GST control) | 1.15 fold enrichment (6-mer frequency, TF over GST control) | 1.11 fold enrichment (6-mer frequency, TF over GST control) | 
